Measured values published in PubChem BioAssay (NCATS).
Records with an inconclusive call do not appear. The list shows a part of the results. The source made the active and inactive calls. Calls come from the whole dose curve; as a rule, active = well fitted curve in the direction sought with a large enough effect; inconclusive = small, poorly fitted or top-dose-only effect, or another doubt; inactive = no such curve, though single readings can be large; an effect the other way counts as inactive or inconclusive.

Tests used:
[1] = target: Rap guanine nucleotide exchange factor 3 (Homo sapiens) (UniProt O95398); assay: Confirmatory qHTS for agonist of cAMP-regulated guanine nucleotide exchange factor 3 (EPAC1) (AID 1645881); note: nearly all actives have a fitted effect of over 75% in size; note: potency is the fitted concentration of half-maximal effect;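 for activation: EPAC1 catalysed release of BODIPY-GDP from Rap1B seen as fluorescence loss; 100% = effect of cAMP agonist control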
Rap guanine nucleotide exchange factor 3 (Homo sapiens), sequence (O95398 whole entry, looked up): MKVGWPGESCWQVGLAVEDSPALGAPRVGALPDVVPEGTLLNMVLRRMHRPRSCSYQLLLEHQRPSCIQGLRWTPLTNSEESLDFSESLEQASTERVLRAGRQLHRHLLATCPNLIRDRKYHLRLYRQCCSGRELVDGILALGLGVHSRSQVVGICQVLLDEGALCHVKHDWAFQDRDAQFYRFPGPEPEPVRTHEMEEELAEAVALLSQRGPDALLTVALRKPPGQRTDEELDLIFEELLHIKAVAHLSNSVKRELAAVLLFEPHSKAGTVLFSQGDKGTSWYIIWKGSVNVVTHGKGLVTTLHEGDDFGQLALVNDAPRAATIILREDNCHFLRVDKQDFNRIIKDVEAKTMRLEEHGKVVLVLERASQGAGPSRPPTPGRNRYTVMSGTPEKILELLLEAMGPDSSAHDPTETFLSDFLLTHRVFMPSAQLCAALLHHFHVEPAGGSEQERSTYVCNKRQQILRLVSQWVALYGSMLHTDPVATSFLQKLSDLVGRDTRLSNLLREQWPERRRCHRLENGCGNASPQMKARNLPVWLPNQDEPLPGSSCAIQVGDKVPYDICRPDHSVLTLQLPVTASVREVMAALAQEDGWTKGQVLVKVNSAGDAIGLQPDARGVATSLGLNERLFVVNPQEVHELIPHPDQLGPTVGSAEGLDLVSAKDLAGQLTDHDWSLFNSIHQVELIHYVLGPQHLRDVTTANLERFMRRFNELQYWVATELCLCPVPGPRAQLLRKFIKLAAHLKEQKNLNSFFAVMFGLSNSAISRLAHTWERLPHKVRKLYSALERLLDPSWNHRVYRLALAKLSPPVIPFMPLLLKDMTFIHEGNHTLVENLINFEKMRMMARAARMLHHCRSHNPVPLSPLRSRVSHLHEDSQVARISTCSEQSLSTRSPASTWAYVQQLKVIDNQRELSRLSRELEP

[2] = target: Rap guanine nucleotide exchange factor 4 (Homo sapiens) (UniProt Q8WZA2); assay: Confirmatory qHTS for agonist of cAMP-regulated guanine nucleotide exchange factor 4 (EPAC2) (AID 1645884);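 note: nucleotide exchange releases bodipy-GDP from Rap1 and this lowers its fluorescence; nearly all actives have a fitted effect of over 65% in size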; note: potency is the fitted concentration of half-maximal effect; for activation: % is set by controls: 0 for no effect and ±100 for the full control effect
Rap guanine nucleotide exchange factor 4 (Homo sapiens), sequence (Q8WZA2 whole entry, looked up): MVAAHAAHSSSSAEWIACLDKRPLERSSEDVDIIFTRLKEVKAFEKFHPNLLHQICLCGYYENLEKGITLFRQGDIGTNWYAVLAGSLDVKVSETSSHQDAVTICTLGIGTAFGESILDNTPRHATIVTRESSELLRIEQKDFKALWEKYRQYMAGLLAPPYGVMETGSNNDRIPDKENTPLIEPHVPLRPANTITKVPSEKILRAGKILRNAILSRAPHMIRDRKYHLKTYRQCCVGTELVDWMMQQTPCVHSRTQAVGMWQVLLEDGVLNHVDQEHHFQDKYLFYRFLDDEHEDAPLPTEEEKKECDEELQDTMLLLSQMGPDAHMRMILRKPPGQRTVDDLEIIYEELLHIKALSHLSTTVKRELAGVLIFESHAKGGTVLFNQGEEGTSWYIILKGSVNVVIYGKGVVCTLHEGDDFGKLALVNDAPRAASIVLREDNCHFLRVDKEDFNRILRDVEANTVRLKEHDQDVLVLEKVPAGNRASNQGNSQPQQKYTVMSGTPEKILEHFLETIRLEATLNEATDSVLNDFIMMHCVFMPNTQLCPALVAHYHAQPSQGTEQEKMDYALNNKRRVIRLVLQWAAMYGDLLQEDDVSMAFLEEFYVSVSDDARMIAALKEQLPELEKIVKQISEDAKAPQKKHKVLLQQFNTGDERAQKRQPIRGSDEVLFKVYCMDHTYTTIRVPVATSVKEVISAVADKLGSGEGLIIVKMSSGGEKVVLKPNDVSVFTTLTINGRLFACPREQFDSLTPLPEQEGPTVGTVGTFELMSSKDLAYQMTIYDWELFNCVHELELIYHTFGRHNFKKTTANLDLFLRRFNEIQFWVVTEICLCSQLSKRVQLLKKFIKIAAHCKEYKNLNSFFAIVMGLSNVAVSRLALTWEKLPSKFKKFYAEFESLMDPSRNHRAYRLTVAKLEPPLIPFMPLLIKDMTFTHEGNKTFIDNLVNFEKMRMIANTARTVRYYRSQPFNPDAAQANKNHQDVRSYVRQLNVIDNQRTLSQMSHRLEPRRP

[3] = target: Rap guanine nucleotide exchange factor 3 (Homo sapiens) (UniProt O95398); assay: Counterscreen qHTS for antagonist of cAMP-regulated guanine nucleotide exchange factor 3 (EPAC1) (AID 1645888);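 note: fluorescence loss as bound BODIPY-GDP is released from Rap1B; % of control where 0% means no effect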
In short: (§1)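 Measured: fluorescence of BODIPY-GDP bound to Rap1B, which falls as exchange proceeds. Conditions include 50 uM competing GDP, 5 and 30 min reads, and a later cAMP challenge for antagonist detection.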

[4] = target: Rap guanine nucleotide exchange factor 3 (Homo sapiens) (UniProt O95398); assay: Counterscreen qHTS for agonist of cAMP-regulated guanine nucleotide exchange factor 3 (EPAC1) (AID 1645889); note: nearly all actives have a fitted effect of over 40% in size; note: potency is the fitted concentration of half-maximal effect; for activation: % of control where 0% means no effect
In short: as §1

[5] = target: Tyrosyl-DNA phosphodiesterase 1 (Homo sapiens) (UniProt Q9NUW8); assay: Confirmation Assay for Inhibitors of Tyrosyl-DNA Phosphodiesterase (TDP1) (AID 489007); settings: recombinant human TDP1 enzymatic activity, dose-response; note: potency is the fitted concentration of half-maximal effect; nearly all actives have a fitted effect of over 40% in size
Tyrosyl-DNA phosphodiesterase 1 (Homo sapiens), sequence (Q9NUW8 whole entry, looked up): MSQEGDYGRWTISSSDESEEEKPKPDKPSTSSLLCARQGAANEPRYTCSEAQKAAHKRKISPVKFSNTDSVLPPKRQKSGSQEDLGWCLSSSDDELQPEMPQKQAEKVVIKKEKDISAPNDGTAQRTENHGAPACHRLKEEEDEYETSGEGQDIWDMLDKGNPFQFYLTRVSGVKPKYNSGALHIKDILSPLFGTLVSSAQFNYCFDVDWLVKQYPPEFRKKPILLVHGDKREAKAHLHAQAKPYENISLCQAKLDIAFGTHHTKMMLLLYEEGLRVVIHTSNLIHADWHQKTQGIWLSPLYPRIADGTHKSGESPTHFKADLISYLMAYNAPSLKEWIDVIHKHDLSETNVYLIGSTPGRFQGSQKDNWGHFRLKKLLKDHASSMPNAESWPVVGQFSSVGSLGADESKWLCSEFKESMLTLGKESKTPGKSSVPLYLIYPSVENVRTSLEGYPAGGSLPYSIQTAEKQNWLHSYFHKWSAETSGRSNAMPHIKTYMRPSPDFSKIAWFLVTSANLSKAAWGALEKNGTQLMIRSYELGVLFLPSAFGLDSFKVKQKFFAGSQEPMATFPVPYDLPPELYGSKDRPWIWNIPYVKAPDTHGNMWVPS
In short: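 AlphaScreen read-out: streptavidin donor and anti-FITC acceptor beads (10 ug/ml) bind intact substrate, so Tdp1 removal of tyrosine-FITC lowers signal. Enzyme 1 nM, substrate 15 nM, 5 min reaction at room temperature after 15 min compound preincubation.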

[6] = target: DNA polymerase iota (Homo sapiens) (UniProt Q9UNA4); assay: qHTS for Inhibitors of Polymerase Iota: Confirmatory Assay for Cherry-picked Compounds (AID 720496); settings: Pol iota primer extension, TAMRA/BHQ fluorescence; note: potency is the fitted concentration of half-maximal effect
DNA polymerase iota (Homo sapiens), sequence (Q9UNA4 whole entry, looked up): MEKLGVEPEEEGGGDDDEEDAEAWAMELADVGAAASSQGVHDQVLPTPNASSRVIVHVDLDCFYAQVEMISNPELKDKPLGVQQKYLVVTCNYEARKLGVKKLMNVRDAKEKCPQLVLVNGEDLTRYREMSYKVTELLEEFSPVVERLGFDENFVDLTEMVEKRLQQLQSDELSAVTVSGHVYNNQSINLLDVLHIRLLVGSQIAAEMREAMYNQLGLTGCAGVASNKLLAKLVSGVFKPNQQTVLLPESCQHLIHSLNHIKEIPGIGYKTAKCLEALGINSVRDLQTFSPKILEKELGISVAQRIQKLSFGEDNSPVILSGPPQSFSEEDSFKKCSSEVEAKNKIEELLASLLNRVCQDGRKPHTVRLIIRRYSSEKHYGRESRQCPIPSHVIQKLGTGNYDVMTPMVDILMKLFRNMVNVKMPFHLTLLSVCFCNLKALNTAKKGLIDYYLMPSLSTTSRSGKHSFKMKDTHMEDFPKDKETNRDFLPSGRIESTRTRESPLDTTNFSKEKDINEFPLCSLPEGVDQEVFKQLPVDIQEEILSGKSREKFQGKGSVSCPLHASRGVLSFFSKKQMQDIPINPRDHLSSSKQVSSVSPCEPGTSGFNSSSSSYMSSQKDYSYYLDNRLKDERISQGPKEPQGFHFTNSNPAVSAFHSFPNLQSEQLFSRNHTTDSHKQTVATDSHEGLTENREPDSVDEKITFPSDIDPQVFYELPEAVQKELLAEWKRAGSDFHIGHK
In short: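 Enzyme (10 nM Pol iota) and compound sit together for 15 min at room temperature. Adding annealed primer/TAMRA-reporter/BHQ-2-template substrate, 50 nM final, starts the reaction, which is followed by fluorescence over 10 min.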

[7] = target: Flap endonuclease 1 (Homo sapiens) (UniProt P39748); assay: qHTS Assay for the Inhibitors of FEN1: Confirmatory Assay for Cherry-picked Compounds (AID 720498); settings: FEN1 flap cleavage, TAMRA/BHQ2 fluorogenic DNA substrate; note: potency is the fitted concentration of half-maximal effect; nearly all actives have a fitted effect of over 60% in size
Flap endonuclease 1 (Homo sapiens), sequence (P39748 whole entry, looked up): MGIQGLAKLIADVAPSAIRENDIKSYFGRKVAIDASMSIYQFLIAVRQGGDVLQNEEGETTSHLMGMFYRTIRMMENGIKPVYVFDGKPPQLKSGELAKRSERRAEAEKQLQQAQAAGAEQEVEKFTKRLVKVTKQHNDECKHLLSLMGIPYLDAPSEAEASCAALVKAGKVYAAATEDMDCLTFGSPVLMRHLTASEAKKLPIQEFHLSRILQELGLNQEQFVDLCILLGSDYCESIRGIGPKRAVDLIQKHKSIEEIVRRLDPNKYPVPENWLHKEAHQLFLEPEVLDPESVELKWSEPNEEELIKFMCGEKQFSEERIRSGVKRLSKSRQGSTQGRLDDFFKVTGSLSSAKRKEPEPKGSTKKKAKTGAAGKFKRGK
In short: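 Human FEN1 (10 nM reagent) was preincubated with compounds for 15 min at room temperature, then 50 nM final double-flap DNA substrate (5'-TAMRA flap, BHQ-2 quencher strand) was added. Fluorescence (ex 525/em 598 nm) was read at 0 and 15 min.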

Cc1ccc(O)c(CNc2ccc(S(=O)(=O)Nc3nccs3)cc2)c1
inactive: Potency [1] | activation [2] -10.4% [at 17.1 µM, percent relative to cAMP agonist control] | activity change, negative = inhibition [3] 1.37% [at 30.8 µM] | activation [4] 19.2% [at 30.8 µM]

O=C(N/N=C/c1ccoc1)c1cc(O)cc(O)c1
inactive: Potency [1] | Potency [2] | Potency [3] | Potency [4]

Fc1ccc2cnc(-c3ccccc3)c(-c3ccc(C(F)(F)F)cc3)c2c1
inactive: Potency [1] | Potency [2] | Potency [3] | Potency [4]

CCN1CC=C2C(C#N)=C(N)C(C#N)(C#N)C(CCc3ccccc3)C2C1 (centres undefined)
inactive: Potency [3]
active: Potency [1] 50.1 µM | Potency [2] 50.1 µM | Potency [4] 5.62 µM

CCCCN(CCCC)C1=Nc2ccccc2N/C1=C(/C#N)C(=O)OCC
inactive: Potency [1] | Potency [2] | Potency [3] | Potency [4]

CCOC(=O)N/N=C/c1ccc(OCCSc2ccc(Cl)cc2)c(OC)c1
inactive: Potency [1] | Potency [2] | Potency [3] | Potency [4]

CCCCCOC(=O)C1=C(C)Nc2nnnn2C1c1ccccc1Cl (centres undefined)
inactive: Potency [1] | activation [2] 12.2% [at 17.1 µM, percent relative to cAMP agonist control] | activity change, negative = inhibition [3] -14.1% [at 30.8 µM] | activation [4] 21.2% [at 30.8 µM]

O=S(=O)(Nc1ccccc1-c1ccccc1)c1ccccc1
inactive: Potency [1] | Potency [2] | Potency [3] | Potency [4]

CC(Nc1ccc(Cl)cc1)c1cc(Cl)ccc1O (centres undefined)
inactive: Potency [1] | Potency [2] | Potency [4]

O=C(Nc1nc2ccccc2c(=O)s1)c1ccc(F)cc1Cl
inactive: Potency [1] | Potency [2] | Potency [4]

CCOC(=O)c1c(NC(=O)C2C3C=CC(C3)C2C(=O)O)sc2c1CCC(CC)C2 (centres undefined)
inactive: Potency [1] | Potency [2] | Potency [4]

O=C(COc1ccc(Cl)cc1Cl)c1ccc[nH]1
inactive: Potency [1] | activation [2] -1.61% [at 17.1 µM, percent relative to cAMP agonist control] | activity change, negative = inhibition [3] -17.9% [at 30.8 µM] | activation [4] 7.74% [at 30.8 µM]

CCCCOc1ccc(C(=O)N/N=C/c2cn[nH]c2-c2ccc(OC)c(OC)c2)cc1
inactive: Potency [1] | Potency [2] | Potency [4]

O=C(CSc1nnc(SCc2ccc(Cl)cc2)s1)N/N=C/c1ccc(C(=O)O)cc1
inactive: Potency [1] | Potency [2] | Potency [4]

COc1cccc(C(=O)Oc2ccc(/C=N/Nc3ccc(C(=O)O)cc3)cc2OC)c1
inactive: Potency [1] | Potency [2] | Potency [3] | Potency [4]

COc1ccccc1N(C)S(=O)(=O)c1ccc(C(=O)NC2CCCCC2)cc1
inactive: Potency [1] | Potency [2] | Potency [3] | Potency [4]

CCCCC[C@@H](C)N1C[C@H](COCc2ccccc2)Oc2cc(N3CC[C@H](N(C)C)C3)ccc2S1(=O)=O
inactive: Potency [1] | Potency [2] | Potency [4]

Cc1c(C(=O)N2CCCC2)oc2ccc(Br)cc12
inactive: Potency [1] | Potency [2] | Potency [3] | Potency [4]

O=C(CSc1nnc(-c2ccco2)c(-c2ccco2)n1)c1ccccc1
inactive: Potency [1] | Potency [2] | Potency [3] | Potency [4]

O=C(O)c1cc(NN=C2c3ccccc3-c3ccccc32)ccc1Cl
inactive: Potency [1] | Potency [2] | Potency [3] | Potency [4]

NS(=O)(=O)c1ccc(N/N=C/c2ccc(C(=O)O)cc2)c([N+](=O)[O-])c1
inactive: Potency [1] | Potency [2] | Potency [3] | Potency [4]

CCOc1ccc(C(=O)CCN2CCCCCC2)cc1
inactive: Potency [1] | Potency [2] | Potency [4]

COc1ccc(C(=O)c2ccccc2Cl)cc1OC
inactive: Potency [1] | Potency [2] | Potency [4]

O=S(=O)(c1cc(C(F)(F)F)ccc1Cl)N1CCN(c2ncnc3ccccc23)CC1
inactive: Potency [1] | Potency [2] | Potency [4]

C=CCN(C(=O)Cn1ncc2c1-c1cc(C)ccc1OC2)c1ccccc1
inactive: Potency [1] | Potency [2] | Potency [4]

COc1cc(/C=C/[N+](=O)[O-])ccc1OCc1cccc(C(=O)O)c1
inactive: Potency [1] | Potency [2] | Potency [3] | Potency [4]
active: Potency [5] 79.4 µM

CCCOP(=O)(OCCC)C(Nc1cccc(C(F)(F)F)c1)c1ccc(C)cc1 (centres undefined)
inactive: Potency [1] | Potency [2] | Potency [4]

COc1ccc(-c2nn(-c3ccccc3)cc2/C=C2/SC(=S)N(CCCC(=O)O)C2=O)c(C)c1
active: Potency [6] 75.2 µM | Potency [7] 47.8 µM
inactive: Potency [1] | Potency [2] | Potency [3] | Potency [4]
